Assay outcomes from PubChem.
The sample as a whole holds a higher share of hits than the screen did.
Tgondii IFNg – blocks Toxoplasma gondii growth in the presence of IFN-gamma | 69,000 tested, 3.8% active | Toxoplasma gondii growth in IFN-gamma-treated host cells; stronger effect = lower value | activity change, negative = inhibition, % (no concentration beside the values) | AID 1259416; in the data active = activity change below about -70%, passing the limit was not always enough;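 note: host cells are HeLa cells infected with Toxoplasma gondii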
A number is an active result; – = inactive; ! = repeats disagree.

SMILES	Tgondii IFNg
O=C(c1ccc(Br)cc1)N1CCc2c([nH]c3ccccc23)C1c1ccc(Cl)cc1 (stereo not drawn)	-95
COc1ccc(NC2CCCN(C(=O)c3ccccc3-n3cncn3)C2)cc1 (stereo not drawn)	–
O=C(O)CCCCCNS(=O)(=O)/C=C/c1ccccc1	–
CC(C)N1Cc2cncn2CC(COc2ccc(C#N)cn2)C1 (stereo not drawn)	–
CC(=O)Nc1ccc(C(=O)N(Cc2cccc(C)c2)C2(C(=O)NCc3ccccc3)CCN(C(C)=O)CC2)cc1	–
CCOC(=O)Cc1ccc(NC(=O)N2CCC3(CC2)c2cccn2-c2ccc(C)cc2N3CC)cc1	–
COc1ccc(S(=O)(=O)Nc2cncc(C(=O)Nc3cccc(F)c3C)c2)cc1OC	–
Cn1cc(-c2[nH]c3cc(NC(=O)[C@H](N)C4CCCCC4)cc4c3c2C=NNC4=O)cn1	-78
O=C(CCC1CCCC1)N1CCc2c([nH]c3ccccc23)C1c1cccnc1 (stereo not drawn)	–
CCOC(=O)C1CCN(C(=O)c2nc(-c3ccc(Cl)cc3)n3c2CCCCC3)CC1	–
O=C(O)c1ccc(-c2ccc(O)c(F)c2)cc1	–
CN(C)C(=O)CN1CCn2cc(Cn3cncn3)nc2C1	–
Cc1nc(N2CCOCC2)nc2c1COCC21CCN(C(=O)C2CC2)C1 (stereo not drawn)	–
CCOC(=O)c1c(NC(=O)CCC(=O)N2CCCCC2)sc2c1CC(C)(C)OC2	–
CC(=O)NC1(c2ccccc2)CCN(c2ncccn2)CC1	–
Cc1ccc(C)c(OCC(=O)N(C)Cc2cc(C(C)C)on2)c1C	–
CCn1c(CC2CCN(C(=O)CCN3CCCCO3)CC2)nn(C)c1=O	–
COCCN(C(=O)c1ccc(C#N)cc1)c1nnc(C)s1	–
Cc1oc(-c2ccc(OC(C)C)cc2)nc1CSc1nc2ncccc2o1	-96
Cc1nc(-c2ccccc2)sc1-c1nc(-c2ccc(C(C)(C)C)cc2)no1	-77
Cc1ccccc1NC(=O)c1ccc2ccc(N3CCN(C)CC3)n2c1	–
C[C@@H]1CN([C@@H](C)CO)S(=O)(=O)c2ccc(C#Cc3ccccc3F)cc2O[C@H]1CN(C)C(=O)Cc1cccnc1	-90
Cc1c(Cl)cccc1S(=O)(=O)N1CCc2nc(-c3ccccc3)sc2C1	-82.8
COC1COC2(CCN(C(=O)C3CC(F)(F)C3)CC2)C1 (stereo not drawn)	–
O=C1N(Cc2ccccn2)C(=O)C2(CCN(CC3CC=CCC3)CC2)N1Cc1ccccc1 (stereo not drawn)	–
SMILES	Tgondii IFNg
CN1CCOCC12CCN(c1ccccc1F)CC2	–
CCc1ccccc1S(=O)(=O)NCC(c1cccnc1)c1cn(C)c2ccccc12 (stereo not drawn)	-83
CCN1c2ccccc2C(=O)NC12CCN(C(=O)c1ccccc1OC)CC2	–
CC(C)CCN1C2(CCN(C(=O)NC3CCCC3)C2)c2ccccc2S1(=O)=O (stereo not drawn)	-87
O=C(Cn1ncc2ccccc2c1=O)Nc1ccc2c(c1)CN(Cc1ccccc1)C2	–
CCOc1ccc(-c2nc3c(s2)CN(S(=O)(=O)c2cc(C)cc(C)c2)CC3)cc1	-95.1
FC(F)(F)c1cc(CO[C@H]2CCCN[C@H]2c2ccccc2)cc(C(F)(F)F)c1	-81.1!
c1ccc(CNc2ncc(CN3CCC4(CCOCC4)CC3)cn2)cc1	–
CCCc1cc(C(=O)N2CCC(c3nn(C)c(=O)n3CC)CC2)cs1	–
CCc1ccc(S(=O)(=O)N2CCC(c3nc(C(=O)N4CCCC4)c(C)o3)CC2)cc1	–
Cc1ncnc2c1CCN(C(=O)CCc1ccccc1)CC2	–
Cn1c(C(=O)NCc2cccc(F)c2)nc2c1CCN(S(C)(=O)=O)C2	–
Cc1ccc(-c2nnc(-c3nc(NCc4ccccn4)c4ccccc4n3)o2)cc1	-94
O=C(Nc1ccccc1)c1cc2ccccc2oc1=O	–
Cc1cc(C)n(CC(C)NCc2noc(-c3ccco3)n2)n1 (stereo not drawn)	–
COc1ccc(CCNC(=O)CN2CCS(=O)(=O)CC2)cc1	–
CC(=O)c1cn(C(C)C(=O)N2CCc3c(nc[nH]c3=O)C2)c2ccccc12 (stereo not drawn)	–
COc1ccc(-c2nnc(-c3nc(NCc4ccc(C)o4)c4ccccc4n3)o2)cc1	–
COCCN1C2(CCN(C(=O)c3ccno3)C2)c2ccccc2S1(=O)=O (stereo not drawn)	–
c1ccc(-c2csc3ncnc(NCc4ccccn4)c23)cc1	-74
O=C(NCc1cccc(F)c1)c1nc(CS(=O)(=O)c2ccc(Cl)cc2)no1	-87
CN(C)C(=O)N1Cc2nc(C(=O)NCc3cccc(F)c3)oc2C1	–
S=C(NCc1ccccc1)NCc1cccc(CNC(=S)NCc2ccccc2)c1	–
O=C(NCCc1csc(-c2cccc(F)c2)n1)C(=O)Nc1ccccc1Cl	–
Cc1nc(-c2ccccn2)nc(SCc2ccccc2)c1Cl	-89.3
SMILES	Tgondii IFNg
CCCCOc1cc(C(=O)OCCN(CC)CC)ccc1N	–
Cc1cc2nc3ccccc3c(=O)n2c(SCc2ccc(Cl)cc2Cl)n1	–
COc1ccc(C2c3nc[nH]c3CCN2C(=O)c2cn3cc(Cl)ccc3n2)cc1 (stereo not drawn)	–
O=C(c1n[nH]c2c1CCC2)N1CCCC(c2n[nH]c(=O)n2-c2ccccc2)C1 (stereo not drawn)	–
Cc1nc(-c2ccc(Cl)cc2)sc1CCNC(=O)COc1ccc(F)cc1	–
C=CCO[C@@H]1C[C@H]2CN(C(=O)c3cnc(C)cn3)CCN2C1	–
Cc1occc1C(=O)N1CCCC2(CCN(c3cncnc3)C2=O)C1 (stereo not drawn)	–
O=C(NCCS(=O)(=O)c1ccc(F)cc1)c1cnn2c(-c3ccccc3)ccnc12	–
COc1ccc(CNC(=O)CN2C(=O)CCc3cc(S(=O)(=O)N4CCCCC4)ccc32)cc1	–
COc1cccc(-c2nc(Cn3ccn4nc(-c5ccc6c(c5)OCO6)cc4c3=O)c(C)o2)c1OC	–
c1ccc(CSc2nnc3c(n2)[nH]c2ccccc23)cc1	–
CC(C)Oc1ccc(C(=O)NCCc2csc(-c3ccc(Cl)cc3)n2)cc1	–
CCC(CC)NC(=O)c1ccc2nnc(C3CCN(C(C)=O)C3)n2c1 (stereo not drawn)	–
Cc1ccc(-c2cc(C(F)(F)F)nn2-c2ccc(S(N)(=O)=O)cc2)cc1	–
Cc1cc(NCCNC(=O)C(C)n2nc(C)cc2C)c2ccccc2n1 (stereo not drawn)	–
O=C(NCc1coc(-c2ccccc2)n1)c1cccc2ccnn12	-80
O=C(Cn1c(=O)cc(C(=O)N2CCc3ccccc3C2)c2ccccc21)Nc1ccc(F)c(Cl)c1	-71.9
Cc1ccc2[nH]cc(CCNC(=O)c3cc(-c4cccnc4)nc4ccccc34)c2c1	–
Cc1c(O)cc(C(=O)NCc2cccnc2Oc2ccccc2F)cc1O	–
COc1ccc(C(=O)N2CCc3c([nH]c4ccccc34)C2c2ccc(C)cc2)cc1 (stereo not drawn)	–
CCCc1nc(C)c(CNC(=O)c2c(Cl)c(C)nn2C)s1	–
Cc1nnc(N2C[C@H]3CCCO[C@H]3[C@H](N3CCCC3)C2)s1	–
COc1ccc(CC2(CO)CCN(c3ncnc4c3CCC4)CC2)cc1	–
COc1c[nH]c(CN2CCCCC2CCN2CCOCC2)cc1=O (stereo not drawn)	–
